The campaign covered roughly 290,000 compounds. About 3,000 (1%) were called active. Cut-off read from the data, not from the text of the source: active = inhibition mostly above about 36% (no sharp cut-off); inactive = mostly below about 34%. Many of the other results were omitted from the sample, so actives are more common in it than they were.

The experiment can be described thus: NOD1 signaling inhibitors, primary screen, cell-based, luminescence, uHTS (AID 1578).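 Note: HEK-293T reporter cells stimulated with the NOD1 agonist gamma-tri-DAP.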 The note with it: NOD1-driven NF-kB luciferase reporter cells, at 4 µM, active compounds read high.
Regarding `C[C@@H](O)C1NC(=O)[C@H](CCCCN)NC(=O)c2cc([N+](=O)[O-])cc(I)c2NCCC[C@@H](C(N)=O)NC1=O` (some centres undefined), the inhibition was -16% (inactive).
`CN(C)CCCC(=O)c1ccc2c(c1)OCO2`: the inhibition was -10.8% (inactive).
With `CCCCN(C)CCNC(=O)c1cc2c(=O)[nH]c3ccccc3c2n1C`, the inhibition was -7.1% (inactive).
For the molecule `O=C(NC1CCSC1=O)c1ccccc1` (centres undefined), the inhibition is 18.9% (inactive).
The result for `CCCCS(=O)(=O)/C=C/[C@H]1[C@H](S(=O)(=O)CCCC)[C@H]2C=C[C@@H]1C2` reads -23.6% (inactive).
In the case of `CCC(C)C(NC(=O)CCC(=O)OCC(=O)[C@@]1(O)CCC2[C@@H]3CCC4=CC(=O)C=C[C@]4(C)C3[C@@H](O)C[C@@]21C)C(=O)O` (some centres undefined) it was -4.9% (inactive); in that of `C=C1/C(=C\C=C2/CCC[C@]3(C)[C@@H]([C@H](C)CCCC(C)(C)O)CC[C@@H]23)C[C@@H](O)C[C@@H]1O`, 65.6% (active); in that of `COc1cc(OC)cc(C(=O)Nn2cc(C(=O)Nc3ccccc3F)c3ccccc3c2=O)c1`, -16.8% (inactive).
For `CC1CCN(C(=O)COc2cccc3c2CCN(Cc2ccccc2)C3=O)CC1`, the inhibition is -16% (inactive).
The result for `COc1ccc2c(c1)sc1nc(=O)ccn12` reads -3.3% (inactive); that for `Cc1cc([N+](=O)[O-])ccc1NC(=O)Nc1ccc(F)cc1F`, -5% (inactive).
Consider `CC(C)(C)CC(=O)Nc1cc(S(=O)(=O)N2CCCCCC2)ccc1Cl`, for which the inhibition was -3.6% (inactive).
The result for `CCN(CC)c1ccc(/C=C(\C#N)c2ccccn2)cc1` reads -55.6% (inactive); that for `O=C(NC(CC(=O)N1CCN(c2ccc([N+](=O)[O-])cc2)CC1)c1ccccc1)c1ccccc1Cl` (centres undefined), -5.6% (inactive).
Turning to `COC(=O)c1ccc(N/N=C/c2cc([N+](=O)[O-])cc(OC)c2O)cc1`, the inhibition was -49.6% (inactive).
In the case of `COc1ccccc1NC(=S)NC(=O)C1CC1` it was -18.7% (inactive).
Take `CC(C)CC(C(=O)N1CCc2ccccc2C1)N1C(=O)c2ccccc2C1=O` (centres undefined): the inhibition was 5.4% (inactive).
The result for `OCCNCCCCOc1cccc(Br)c1` reads 75.8% (active); that for `COc1ccc(CNC(=O)CCSCc2ccc(C)cc2)cc1`, -7.5% (inactive).
The result for `N#Cc1ccc(C(=O)NCC2CCCCC2)cc1` reads 0.9% (inactive).
On to `O=C(O)c1cccc(NC(=O)c2cc(NC(=O)c3ccccc3)cc(NC(=O)c3ccccc3)c2)c1`, for which the inhibition is 12.6% (inactive).
In the case of `CC(C(=O)Nc1c2c(cc3c1CCC3)CCC2)N1CCCC1` (centres undefined) it was 63.4% (active); in that of `Cc1cccc(Cc2nnc(CCC(=O)N(C)Cc3ccncc3C)o2)c1`, -15.4% (inactive); in that of `Cc1ccc(S(=O)(=O)NCCC(=O)O)cc1`, -3.1% (inactive).
In the case of `CC(=O)C1=C(C)NC(=O)NC1c1cccc([N+](=O)[O-])c1O` (centres undefined) it was -9.2% (inactive).
The result for `CCOC(=O)CCCCCN1C(=O)c2cccc3cccc(c23)C1=O` reads -23.8% (inactive); that for `CN(C)S(=O)(=O)Oc1ccc(C(=O)Nc2cccc(Cl)c2)cc1`, -35.9% (inactive).
Consider `Cc1ccc(NC2=CC(=O)CC(c3ccc(Cl)cc3)C2)cc1` (centres undefined), for which the inhibition is -10.3% (inactive).
In the case of `O=C(OCCC1Oc2cccnc2NC1=O)c1ccc(Cl)cc1` (centres undefined) it was -29.2% (inactive); in that of `c1cc2[nH]snc2c2nc(C3CC3)nc12`, 63.2% (active); in that of `CCC(C)(C)c1ccc(OCCCC[n+]2ccc(C)cc2)c(C(C)(C)CC)c1`, 43.7% (inactive).
The result for `N#C/C(=C(/O)c1ccc([N+](=O)[O-])o1)c1nc2ccccc2[nH]1` reads -7.3% (inactive); that for `CC1C=CCC2C(=O)N(c3cccc(C(=O)Nc4ccc(Br)cc4)c3)C(=O)C12` (centres undefined), -16.6% (inactive).
The result for `COc1cccc(/C=N/c2oc(-c3ccccc3)cc2C#N)c1O` reads -11% (inactive); that for `CC(=O)c1c(C)nc(-c2ccccc2)nc1NC(=O)C(C)C`, -18% (inactive); that for `CCN(CC(=O)NCc1ccc(Cl)cc1)C(=O)/C=C/c1cccs1`, -23.9% (inactive).
As for `COc1cc(/C=c2\sc3nc(-c4ccncc4)nn3c2=O)ccc1OC(C)=O`, the inhibition is -18.6% (inactive).
In the case of `CCC1OC2(C)OC(=N)C1(C#N)C(C#N)(C#N)C2c1ccccc1` (centres undefined) it was -1.7% (inactive); in that of `Cc1cc(C)cc(C(=O)N2CCN=C2SCc2ccc([N+](=O)[O-])cc2)c1`, 41% (inactive); in that of `COc1ccc(/C=C/C(=O)Nc2ccc3nc4n(c(=O)c3c2)CCCC4)cc1OC`, -31.1% (inactive).
The result for `CCCCC(=O)Nc1cc(OCC)c(NC(=S)NC)cc1OCC` reads -5.5% (inactive); that for `COc1cccc(CNC(=O)N2CCN(S(=O)(=O)c3ccc(Cl)cc3)CC2)c1`, 12.4% (inactive).
In the case of `COCCN(Cc1cc2cc(C)ccc2n2nnnc12)C(=S)Nc1ccccc1C`, the inhibition is 52.2% (active).
On to `COC(=O)c1sccc1NC(=O)CSc1ccccc1NS(=O)(=O)c1ccccc1Cl`, for which the inhibition is 5.3% (inactive).
The result for `CC(C)CSC1=NSC2=NC(=O)/C(=C\c3cccs3)C(=N)N12` reads 41.8% (inactive); that for `COc1ccc2[nH]cc(C(=O)CN3CCN(C/C=C/c4ccccc4)CC3)c2c1`, -1.2% (inactive).
In the case of `Cc1cc(C(F)(F)F)c(C#N)c(SCC(=O)Nc2nc3cc(Br)ccc3s2)n1` it was 67.4% (active); in that of `CC1CCN(S(=O)(=O)c2nnc(NC(=O)c3cccc([N+](=O)[O-])c3)s2)CC1`, 30.9% (inactive); in that of `CC(C)C(=O)OC/C(O)=C(\C#N)c1nc2ccccc2[nH]1`, 0.8% (inactive).
In the case of `Nc1cccc2nc3ccccc3cc12` it was -65% (inactive); in that of `COc1ccc2nc(-n3c(O)c(C4=c5ccccc5=NC4=O)[nH]c3=S)sc2c1`, 93% (active); in that of `CN(C(=O)COC(=O)/C=C/c1cccc([N+](=O)[O-])c1)C1CCS(=O)(=O)C1` (centres undefined), 61.3% (active).
Turning to `O=C(O)c1ccc(Sc2nnnn2-c2ccccc2)c([N+](=O)[O-])c1`, the inhibition is -15.3% (inactive).
In the case of `NC(=O)C1CCN(C(=O)c2ccc3c(c2)S(=O)(=O)c2ccccc2C3=O)CC1` it was 1.2% (inactive); in that of `Cc1cc(-c2ccc(C)c(S(=O)(=O)NCc3ccc(Br)cc3)c2)on1`, 72.5% (active).
In the case of `Cc1nc(NC(=O)c2ccccc2)sc1C` it was -84.9% (inactive); in that of `CCc1cc(-c2nc(N)ncc2-c2ccc(Br)cc2)c(O)cc1OC`, -5.1% (inactive); in that of `COC(=O)C(C(=O)OC)C(CC(=O)c1ccc(C)cc1)c1cc(OC)c(OC)c(OC)c1` (centres undefined), -3.3% (inactive).
The result for `CCCCCCCN(C(=O)CCl)c1ccccc1C` reads 27.2% (inactive).
For `c1ccc(OCc2nc3c4c(ncn3n2)-c2ccccc2CC42CCCC2)cc1`, the inhibition was 19.6% (inactive).
The result for `Oc1ccc(-c2nc3c4c(ncn3n2)-c2ccccc2CC42CCCC2)cc1` reads 99.8% (active); that for `C/C(=N\Nc1ccc(S(=O)(=O)N2CCOCC2)cc1[N+](=O)[O-])C(C)C`, -8.2% (inactive).
As for `C[n+]1ccccc1/C=C1\Sc2ccccc2N1CCO`, the inhibition is -20.4% (inactive).
The result for `c1cncc(-c2nnc(C3CCCCC3)o2)c1` reads 11.8% (inactive); that for `CN1CCN(/N=C/c2ccc(N(C)c3ccccc3)cc2)CC1`, -6.9% (inactive); that for `Nc1nc(CCl)nc(N(c2ccccc2)c2ccccc2)n1`, 50.5% (active).
Consider `Cc1ccc(CNC(=O)C2CCCN(c3cnccn3)C2)cc1` (centres undefined), for which the inhibition was -5.5% (inactive).
The result for `Cc1ccc(S(=O)(=O)n2cc(-c3ccccc3)c(N)n2)cc1` reads -4.9% (inactive); that for `CCN(CC)CCn1c(NC(=O)c2ccccc2O)nc2ccccc21`, 19% (inactive); that for `CC1CN(C(=O)CCNC(=O)c2ccc(Cl)cc2)CC(C)O1` (centres undefined), -15.6% (inactive).
As for `O=C(NN/C(=N/S(=O)(=O)c1ccc(Cl)cc1)c1ccccc1)c1ccc(O)cc1`, the inhibition is -79.7% (inactive).
The result for `CC(C)(C)NC(=O)C(c1ccccc1)N(Cc1ccco1)C(=O)c1csnn1` (centres undefined) reads -0.4% (inactive).
In the case of `Cc1onc(-c2ccccc2)c1C(=O)N/N=C(\N)COc1ccc(Cl)cc1` it was -17.2% (inactive); in that of `Cc1cc(NCc2ccccc2)nc(-c2ccccc2O)n1`, -41.6% (inactive).
With `O=C(CSc1nc2ccccc2[nH]1)N1CCN(c2ccccc2)CC1`, the inhibition was -37.6% (inactive).
The result for `Cc1ccc(N2CCN(C(=O)c3cccs3)CC2)cc1C` reads 1.8% (inactive).
The result for `CCN1CCN(CCOCCOc2ccccc2-c2ccccc2)CC1` reads -24.4% (inactive); that for `S=c1sc2c(Cl)ncnc2n1-c1ccccc1`, 69.8% (active).
In the case of `Clc1ccc(-n2nnc(-c3cccnc3)n2)cc1Cl` it was -12.2% (inactive); in that of `COc1ccc2[nH]c3c(c2c1)CCC/C3=N\N`, -3.8% (inactive).
For the molecule `Cc1ccc2c(c1)sc1ncc(NC(=O)c3ccc(F)cc3)c(=O)n12`, the inhibition was -34.8% (inactive).
The result for `O=C(Nc1ccc(NC(=O)c2ccc(Cl)c(S(=O)(=O)N3CCOCC3)c2)cc1)c1ccccc1` reads -18.3% (inactive); that for `CC1CCN(C(=O)c2cc3ccccc3c(=O)o2)CC1`, -21.4% (inactive); that for `Cc1ccc(CNC(=O)C2CCN(c3nn4c(=O)cc(C)nc4s3)CC2)cc1`, -23.9% (inactive).
In the case of `O=C(Nc1ccccc1)C1C2CCC3C(CCC21)C3(Cl)Cl` (centres undefined) it was -42.4% (inactive); in that of `CN(CC(=O)Nc1ccc(Cl)c(Cl)c1)C1CCCCC1`, -29.4% (inactive); in that of `Cn1c2ccccc2c(=O)c2cc(C#CC3(O)CCCCC3)ccc21`, 35% (inactive).
In the case of `CCOC(=O)c1c(CN2CCN(C)CC2)n(-c2ccccc2)c2cc(Br)c(O)cc12` it was -4% (inactive); in that of `CCCN(Cc1cc2cc(C)ccc2[nH]c1=O)S(C)(=O)=O`, -18% (inactive).
As for `COC(=O)Nc1ccc(N2CCOCC2)c(S(=O)(=O)N2CCOCC2)c1`, the inhibition is -18% (inactive).
In the case of `CCN1C(=O)/C(=C\N(C(C)=O)c2ccccc2)OC1=S` it was 55.5% (active); in that of `Cc1ccc(N=Nc2c(N)[nH]n3c(=O)cc(-c4ccccc4)nc23)cc1`, 76% (active); in that of `COc1cc2[nH]c(=O)n(C3CCCCC3)c(=O)c2cc1OC`, 3.9% (inactive).
The result for `Cc1cc(C2=NNC(=NC3CCCCC3)SC2)c(C)n1-c1c(C)n(C)n(-c2ccccc2)c1=O` reads 2.7% (inactive).

Broadly, the inhibition is the drop in the measured response relative to a control, in per cent.

Source of the values: PubChem BioAssay AID1578 (Sanford-Burnham Center for Chemical Genomics, 2009).
